# MARV entry inh: qHTS for inhibitors of binding or entry into cells for Marburg Virus | Marburg virus pseudotyped entry inhibition, cell reporter | Potency, µM (doses to about 37.8 µM), for inactives: at the highest dose activity change, negative = inhibition, hits mostly inhibitors | 300,000 compounds, 1.8% hits | AID 540276, 2011; calls by dose curve; tested in HEK293 cells
# Sm TGR inh: qHTS Assay for the Inhibitors of Schistosoma Mansoni Peroxiredoxins; 360,000 compounds, 3% hits; AID 485364, 2010; purified TGR, DTNB reduction, TNB absorbance 405 nm; Potency, µM (series often up to 114 µM), for the others: top-dose activity change, negative = inhibition, hits mostly inhibitors; Schistosoma mansoni thioredoxin glutathione reductase (TGR), Q962Y6; note: nearly all actives have a fitted effect of over 60% in size
#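 Kinetic colorimetric format: TGR-catalysed, NADPH-driven DTNB reduction monitored via TNB absorbance. Enzyme dispensed at 20 nM; compound exposure 15 min at room temperature before reaction start.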
# HCV inhibitor: qHTS Assay for Inhibitors of Hepatitis C Virus (HCV); Huh7.5.1 HCVcc-Cre infection, luciferase reporter, 44 h; Potency, µM (top dose mostly 41.8 µM), inactives show at the highest dose activity change, negative = inhibition, usual class: inhibitors; 340,000 compounds, 3.4% hits; AID 651820, 2012
#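 Luciferase read-out (15 sec integration) after a 15 min room-temperature substrate step quantifies HCVcc-Cre infection. Cells, 1,000 per well, had compound added 4 h post-plating, then virus at ~0.5 moi, and were cultured 44 h.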
# FMDV inh: High Throughput Screening for Foot and Mouth Disease Virus Antivirals; FMDV antiviral cell-based qHTS; Potency, µM (titrated, usually from 57.9 µM), without a hit: top-dose activity change, negative = inhibition, hits mostly inhibitors; 410,000 compounds, 1.2% hits; calls by dose curve; tested in HEK293T cells; note: read-out not given here; nearly all actives have a fitted effect of over 45% in size
# RE007 growth inh: qHTS Assay for Inhibitors of the HIV-1 protein Vpr. S. pombe RE007 Vpr strain, BacTiter-Glo ATP luminescence, 24 h. Potency, µM (doses to about 92.2 µM), without a hit: at the top dose activity change, negative = less growth, most hits filed as inhibitors. 360,000 compounds, 0.21% hits. AID 651644, 2012; active = well fitted falling curve with a large enough effect; inconclusive = small, poorly fitted or top-dose-only effect; inactive = no such curve, though single readings can be large or run the other way; note: nearly all actives have a fitted effect of over 50% in size
#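 Fission yeast strain RE007, carrying one chromosomally integrated HIV-1 vpr copy, was seeded at OD 0.01 in PMG+AL medium with 23 nL pinned compound. After 24 h at 30 °C and 99% humidity, viability was read by BacTiter-Glo luminescence.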
# Lassa entry inh: qHTS for Inhibitors of binding or entry into cells for Lassa Virus; Lassa virus pseudotype entry inhibition, cell reporter; Potency, µM (titrated, usually from 37.9 µM), without a hit: at the highest dose activity change, negative = inhibition, hits mostly inhibitors; 300,000 compounds, 1.2% hits; AID 540256, 2011; calls by dose curve; tested in HEK293 cells; note: nearly all actives have a fitted effect of over 50% in size
# * hit, by the source's call; ? = inconclusive; / = not tested or not shown; [ ] = dose if it differs, or a comment. Shown are actives, neighbours in structure and some others; about 7.2% of the full set was active somewhere. Unless noted, calls come from the whole dose curve; as a rule, active = well fitted curve in the direction sought with a large enough effect; inconclusive = small, poorly fitted or top-dose-only effect, or another doubt; inactive = no such curve, though single readings can be large; an effect the other way counts as inactive or inconclusive. % is set by controls: 0 for no effect and ±100 for the full control effect; potency is the fitted concentration of half-maximal effect.
SMILES,MARV entry inh,Sm TGR inh,HCV inhibitor,FMDV inh,RE007 growth inh,Lassa entry inh
Cc1cccc(NC(=O)c2oc3ccccc3c2NC(=O)Cc2coc3c(C)c(C)ccc23)c1,22%[46.1 µM],6%,/,2%,/,-4%[46.1 µM]
Cc1ccc(OCc2cc(C(=O)N(C)Cc3cnn(-c4ccccc4C)c3)no2)cn1,?,-10%,11µM*,0%,0%,7.9µM*
O=C(Nc1nc2cc3c(cc2s1)OCO3)C1CC1,?,-5%,10µM*,1%,2%,-4%
Cc1ccc(NC(=O)C[n+]2ccn(C3=C([O-])c4ccccc4C3=O)c2)cc1,18%[46.1 µM],2%,-15%,16%,-1%,4%
Cc1cc(C)c2[nH]c(=O)c(C(c3nnnn3C(C)(C)C)N(Cc3ccco3)CC3CCCO3)cc2c1 (configuration not stated),?,45µM*,-8%,8%,-2%,-2%
O=C(O)c1cc(N/N=C/c2ccc3c(c2)OCO3)ccc1Cl,2.5µM*,-16%,5%,14µM*,6%,?
COc1ccc(Oc2ncc3nc(-c4cccc(C#N)c4)c(=O)n(C)c3n2)cc1,/,/,/,-1%,/,/
O=C(O)c1cc(N/N=C/c2ccc3c(c2)OCCO3)ccc1Cl,?,-19%,0%,2.5µM*,20%,1.6µM*
COc1ccccc1OCC(=O)N(Cc1nc(-c2ccccc2)no1)C1CCCCC1,?,5%,11µM*,-21%,4%,-23%
CCOC(=O)C1CCCN(CC(=O)Nc2ccc(C(=O)Nc3ccccc3OC)cc2)C1 (configuration not stated),?,-11%,11µM*,-25%,-17%,0%
Cc1ccc2c(CNC3CCCCC3)c(C(=O)O)n(Cc3ccc(F)cc3)c2c1,/,-1%,/,-18%,/,5%[46.1 µM]
CC(NCc1ccc(-c2ccccc2)cc1)C(O)c1ccccc1 (configuration not stated),?,-23%,?,?,-6%,4.6µM*
COc1cccc(NC(=O)CSc2nnc(-c3cc(C)n(-c4ccccc4)c3C)o2)c1,?,-16%,-27%,13µM*,2%,14%
CCOc1ccc(Br)cc1/C=N/O,-12%,-1%,8.9µM*,/,9%,4%
COc1cc(C(=O)N(CCCN(C)C)c2nc3c(OC)cccc3s2)cc(OC)c1OC,/,-9%,/,-7%,/,-10%[46.1 µM]
CCC(CC)C(=O)OCc1cc(=O)n2nc(C3CCCCC3)sc2n1,/,5%,/,29%,/,?
CCC(CO)Oc1cc(NCc2cccc(OC)c2)c2ncn(C(C)C)c2c1 (configuration not stated),/,/,2µM*,3%,8%,/
COc1ccc(OC)c(-n2c(=O)[nH]c3cc(C(=O)NCCc4ccc(OC)c(OC)c4)ccc3c2=O)c1,8%[46.1 µM],6%,/,-16%,/,3%[46.1 µM]
c1cc(-c2ccc(N3CCOCC3)cc2)n2ccnc2c1,/,/,/,29%,?,/
Cc1ccc2[nH]c3c(c2c1)CCCC3NC(=O)CCl (configuration not stated),5.6µM*,45µM*,?,-7%,16%,8.9µM*
Cc1cc(C(=O)O)ccc1-n1c(C)ccc1C,-3%,/,/,/,/,/
Cc1oc(C(C)(C)C)cc1C(=O)NC1CCN(Cc2ccccc2)CC1,10µM*,-25%,?,-21%,3%,?
O=C(C=Cc1ccccc1)c1c[nH]c2ccccc2c1=O,?,/,11µM*,-18%,3%,?
O=C1c2ccccc2C(=O)c2cc(N3CCCCC3)ccc21,4µM*,/,?,10µM*,-18%,3.2µM*
COc1ccc(Nc2ncnc3onc(-c4ccc(Cl)cc4)c23)cc1Cl,7.1µM*,10%,/,?,/,13µM*
SMILES,MARV entry inh,Sm TGR inh,HCV inhibitor,FMDV inh,RE007 growth inh,Lassa entry inh
C/C=C\C=C/C(=O)Nc1cccc(C2=NOC3(C2)C[C@H](C(N)=O)N(C(=O)CC)C3)c1 (some centres not stated),/,1.8µM*,-4%,-9%,-9%,/
Cc1sc2ncnc(N(C)Cc3ccco3)c2c1C,-6%,-2%,?,22µM*,1%,-13%
CC(C)(O)C#Cc1ccc(CN2CCc3nnc(CNC(=O)c4cccc(F)c4)n3CC2)cc1,/,/,/,-6%,/,/
O=C(NC(=S)N(CCc1ccccc1)CCc1ccccc1)c1ccco1,?,-7%,-3%,7%,-18%,8.9µM*
C/C=C/C=C/C(=O)Nc1nccs1,19%,35µM*,-10%,49%,-7%,?
O=C(NCC1CCN(Cc2ccc(F)cc2)CC1)C1CCCN(c2ncnc3c2nc2n3CCCCC2)C1 (configuration not stated),/,-11%,?,-14%,-3%,/
O=C(NCCCN1CCOCC1)c1ccc(Cl)c([N+](=O)[O-])c1,-4%[46.1 µM],/,0%,-5%,-1%,11%
COC(=O)c1ccccc1NC(=O)c1nc(S(=O)(=O)Cc2ccccc2)ncc1Cl,/,2.8µM*,0%,32µM*,0%,/
Cc1ccc(S(=O)(=O)N(C)c2ccc(OCC(=O)Nc3nc4c(ccc5ccccc54)s3)cc2)cc1,1.4µM*,-12%,?,3%,4%,2%
CCc1ccc(NC(=O)c2ccc3c(=O)n4c(nc3c2)CCCCC4)cc1,/,5%,10µM*,-33%,13%,/
CCc1ccc(C2=NN(CCC(=O)NCCc3ccc(OC)c(OC)c3)C(=O)CC2)cc1,/,-1%,/,-24%,/,?
COc1ccc2c(c1)C(=O)[C@@H](OC(=O)NCCc1ccc(OC)c(OC)c1)[C@H](c1ccc(OC)c(Br)c1)O2,-20%[14.2 µM],/,/,/,/,/
COC(=O)c1ccc(NC(=O)Cn2c(=O)nc(-c3ccccc3)c3ccccc32)cc1,/,15%,/,-28%,/,-1%[46.1 µM]
Cc1ccc(-n2nnc(-c3nc(-c4cccs4)no3)c2N)cc1C,/,-10%,/,31%,/,19%[46.1 µM]
CCN(CC)CCC(C)OC(c1ccccc1)c1ccccc1 (configuration not stated),/,2%,6%,-19%,18%,/
CCc1c(C)c(C#N)c2nc3ccccc3n2c1Nc1c(C)n(C)n(-c2ccccc2)c1=O,?,-27%,5%,-2%,-7%,15%
O=c1c(C(c2ccc(F)cc2)c2c(O)nc3n(c2=O)CCS3)c(O)nc2n1CCS2,0%[14.2 µM],0.79µM*,5%,-12%,-10%,-20%
CCOC(=O)N1CCN(c2cc(NCCO)c([N+](=O)[O-])c3nonc23)CC1,3%,-4%,-7%,-21%,4%,?
CCOC(=O)c1c(C)oc2nc(C)nc(NCCc3ccc(S(N)(=O)=O)cc3)c12,/,10%,/,-20%,/,-11%[46.1 µM]
NNC(=O)c1sc(-c2ccccc2)cc1N,9%[46.1 µM],2%,24%,13%,8%,/
O=C(NCCCNc1ccnc2cc(Cl)ccc12)c1ccccc1F,/,12%,10µM*,-29%,3%,/
CN1C(=O)c2ccccc2Sc2ccc(NC(=O)COc3ccccc3)cc21,/,1%,/,-23%,/,?
COc1ccc(CN2CCNC(=O)C2CC(=O)NC2CCCC2)c(OC)c1 (configuration not stated),/,-35%,-5%,?,-3%,/
COC(=O)N1CCC2(CCN(C(=O)Nc3ccccc3)CC2)CC1,/,/,/,10%,/,/

# Compound activity (PubChem BioAssay)
